Screens (PubChem BioAssay)
Many of the other results were omitted from the sample, so hits are more common in it than they were.
IL1B secr inh: qHTS for Inhibitors of Inflammasome Signaling: IL-1-beta AlphaLISA Primary Screen | THP-1 LPS/ATP IL-1B secretion, AlphaLISA, 16 h; active compounds read low | activity change, % at 57.5 µM | 360,000 compounds, 4.7% hits; in the data active = activity change below about -50%; inconclusive = mostly about -30% to -49%
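Secreted IL-1B measured by AlphaLISA bead assay after 16 h compound exposure of THP-1 cells; compounds (final up to 57.5 uM) added 1 h before LPS (250 ng/mL) and ATP (1.25 mM) stimulation; lower signal means less secretion.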
ALOX12 inh: Primary qHTS assay for inhibitors of human arachidonate 12S-lipoxygenase (ALOX12): Round 2 | Polyunsaturated fatty acid lipoxygenase ALOX12 (Homo sapiens), P18054 | Potency, µM (titrated, usually from 108 µM), most hits filed as inhibitors | 580,000 compounds, 1.1% hits | purified 12hLO, xylenol orange hydroperoxide absorbance
Target sequence (P18054 whole entry, looked up): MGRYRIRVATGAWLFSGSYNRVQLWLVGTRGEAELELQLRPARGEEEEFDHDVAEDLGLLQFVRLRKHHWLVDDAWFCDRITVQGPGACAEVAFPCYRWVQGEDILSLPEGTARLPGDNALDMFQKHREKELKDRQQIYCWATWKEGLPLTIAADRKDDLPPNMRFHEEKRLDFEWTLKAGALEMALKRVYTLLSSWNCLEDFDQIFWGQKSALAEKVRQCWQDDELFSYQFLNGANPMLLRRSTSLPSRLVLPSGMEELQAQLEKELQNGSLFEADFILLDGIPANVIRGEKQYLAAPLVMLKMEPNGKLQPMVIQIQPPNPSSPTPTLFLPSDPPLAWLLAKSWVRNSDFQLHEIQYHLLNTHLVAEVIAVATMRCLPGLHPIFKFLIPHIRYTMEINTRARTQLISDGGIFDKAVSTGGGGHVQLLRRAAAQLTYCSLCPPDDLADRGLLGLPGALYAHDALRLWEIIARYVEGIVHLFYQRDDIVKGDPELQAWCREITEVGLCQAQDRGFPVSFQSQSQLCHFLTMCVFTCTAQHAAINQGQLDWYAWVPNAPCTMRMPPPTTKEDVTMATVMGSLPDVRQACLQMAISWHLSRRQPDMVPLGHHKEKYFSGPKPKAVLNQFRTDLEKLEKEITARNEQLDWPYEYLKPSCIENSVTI
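Purified human 12hLO at 150 nM in 25 mM Hepes, 0.01% Triton X-100, pH 7.0, preincubated 15 min at room temperature with compound. Reaction started with 40 uM arachidonic acid, 30 min at room temperature. Hydroperoxide measured by Fe-xylenol orange, 573/405 nm absorbance ratio.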
DT40 TDP1 no CPT: qHTS for Inhibitors of human tyrosyl-DNA phosphodiesterase 1 (TDP1): qHTS in cells in absence of CPT; DT40 Tdp1-/- hTDP1 cells, no CPT, ATP luminescence, 48 h; Potency, µM (series often up to 46.2 µM), hits mostly inhibitors; 420,000 compounds, 15% hits; note: nearly all actives have a fitted effect of over 55% in size
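Seeded 400 DT40-hTDP1 cells/well (vehicle DMSO, no 20 nM CPT); pinned compounds; ≥48 hr at 37 °C; CellTiter-Glo luminescence as viability measure.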
HT1080-NT tox: qHTS for induction of synthetic lethality in tumor cells producing 2HG: qHTS for the HT-1080-NT fibrosarcoma cell line | 360,000 compounds, 1.6% hits | HT-1080-NT fibrosarcoma viability, CellTiter-Glo ATP luminescence, 48 h | Potency, µM (series often up to 46.1 µM), actives largely listed as cytotoxic;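 note: NT is the 2HG producing partner of a matched IDH1 knockdown line; nearly all actives have a fitted effect of over 55% in size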
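Toxicity toward the 2HG-producing NT line was scored as %Activity, normalised to DMSO and no-cell wells, from CellTiter-Glo luminescence after 48 hours' treatment.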
TDP1 cell CPT: qHTS for Inhibitors of human tyrosyl-DNA phosphodiesterase 1 (TDP1): qHTS in cells in presence of CPT; 420,000 compounds, 12% hits; Potency, µM (series often up to 46.2 µM), usual class: inhibitors; chicken DT40 Tdp1-/-;hTDP1 cells + 20 nM CPT, ATP luminescence, 48 h; AID 686979, 2013; note: nearly all actives have a fitted effect of over 55% in size
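Cell growth measured by CellTiter-Glo luminescence after a minimum 48 h, 37 C compound exposure with 20 nM CPT in Tdp1-knockout DT40 cells stably expressing hTDP1, seeded 400/well; qHTS titration format.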
HT1080 IDH1KD tx: qHTS for induction of synthetic lethality in tumor cells producing 2HG: qHTS for the HT-1080-IDH1KD cell line. HT-1080 IDH1 knockdown viability, ATP luminescence, 48 h. Potency, µM (doses to about 46.1 µM), actives largely listed as cytotoxic. 360,000 compounds, 2% hits. AID 686971, 2013
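Luminescent ATP read-out (CellTiter-Glo, 10 min at room temperature) after 48 h compound exposure at 37 °C gave viability of IDH1-knockdown HT-1080 cells. Activity was normalised to DMSO and cell-free wells, then fitted as concentration-response curves.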
A number is an active result; – = inactive; ? = inconclusive; · = no result given. Unless noted, calls come from the whole dose curve; as a rule, active = well fitted curve in the direction sought with a large enough effect; inconclusive = small, poorly fitted or top-dose-only effect, or another doubt; inactive = no such curve, though single readings can be large; an effect the other way counts as inactive or inconclusive.

SMILES	IL1B secr inh	ALOX12 inh	DT40 TDP1 no CPT	HT1080-NT tox	TDP1 cell CPT	HT1080 IDH1KD tx
O=C1[C@@H]2C[C@@H](O)CN2C2(CN(Cc3cccnc3)C2)C(=O)N1Cc1ccccc1	·	–	·	·	·	·
Cc1ccc2nc(Cl)c3cc(C(=O)NCCCN(C)Cc4ccccc4)sc3c2c1	·	–	10.3µM	·	?	·
CN(C)S(=O)(=O)c1cccc(NC(=O)c2cc(-c3cccs3)nc3ccccc23)c1	–	–	10µM	–	?	–
CCC1CCCCN1CCCNC(=O)c1ccc2c(c1)N(Cc1ccc(Cl)cc1)C(=O)c1ccccc1S2(=O)=O (stereo not given)	·	–	23µM	·	23µM	·
CCCc1nc2cc(C)c(Br)c(C)n2c1Cc1ccccc1OC	–	?	15µM	?	26µM	–
COc1ccc(OC)c(S(=O)(=O)N2CCC(c3nc4ccccc4[nH]3)CC2)c1	–	–	?	–	?	–
Cc1ccn2c(C(=O)N3CCC4(CC3)Nc3ccccc3NC4=O)nnc2n1	·	–	·	·	·	·
Cc1ccc(C)c(CN2CCCN(C(=O)Cn3ncc4c3-c3ccccc3OC4)C2)c1	–	–	16.4µM	–	13µM	–
O=C(NCCc1csc(-c2cccnc2)n1)c1cccc2ccccc12	–	–	23µM	–	16µM	–
COc1cc(C2Nc3cccc4cccc(c34)N2)ccc1OC(C)=O	–	·	16µM	–	16µM	–
COc1ccc(-c2noc(-c3cccs3)n2)cc1OC	·	–	?	–	–	–
CC1(C)C2CCC1(C)C(SC(=N)N)C2 (stereo not given)	-82.4	–	?	–	20.6µM	–
CC(C)NC(=O)c1ccc2c(c1)N(Cc1cccc(Cl)c1)C(=O)c1ccccc1S2=O (stereo not given)	·	?	?	·	21µM	·
Cc1cc(C)cc(COC(=O)c2cnccn2)c1	·	–	·	·	·	·
CC(NC(=O)C(C)N1CCN(S(=O)(=O)c2ccccc2)CC1)c1ccccc1 (stereo not given)	–	?	–	–	–	–
CCCn1c(C(O)c2ccc(C)cc2)nc2ccccc21 (stereo not given)	–	–	?	–	?	–
Cc1ccc(-n2nnnc2Sc2nc([N+](=O)[O-])nn2C)cc1C	-76.8	–	?	–	?	?
Cc1ccc(NC(=O)NC(=O)CSc2nnc(-c3ccc(Cl)cc3Cl)n2N)c(C)c1	–	–	–	–	–	–
COc1ccc(C(=O)c2oc3ccccc3c2NC(=O)c2cccc(OC)c2)cc1	·	–	–	·	–	·
CCOc1ccccc1NC(=O)CN(C)S(=O)(=O)c1ccc2ccccc2c1	·	–	·	·	·	·
CC(=O)c1ccc(-c2ccc(C3CC(=O)Nc4c3c(C)nn4-c3ccc(=O)[nH]n3)o2)cc1 (stereo not given)	·	–	·	·	·	·
CCOc1ccc(NC(=S)NCc2ccc3[nH]c(C)cc3c2)cc1	–	10µM	–	–	–	–
CC1(C)CC(=O)c2cc(C#N)c(=O)n(-c3ccc(F)cc3)c2C1	·	–	·	·	·	·
CCOC(=O)c1ccccc1NC(=O)CN1CCCN(Cc2cc(C)ccc2C)S1(=O)=O	·	–	21µM	·	21µM	·
Cc1ccc(Cc2c(C(C)(C)C)nc3cc(C)c(Br)c(C)n23)cc1	–	?	?	–	?	–
SMILES	IL1B secr inh	ALOX12 inh	DT40 TDP1 no CPT	HT1080-NT tox	TDP1 cell CPT	HT1080 IDH1KD tx
Cc1ccccc1CC1(CO)CCCN(Cc2nc(-c3cccs3)oc2C)C1 (stereo not given)	–	–	20.6µM	?	?	?
CCc1ccc(C(=O)Nn2cnc3ccccc3c2=O)cc1	–	–	–	–	–	–
COc1ccccc1N(C)S(=O)(=O)c1ccc(C(=O)N(C)Cc2ccc(Cl)s2)cc1	?	–	15µM	–	23µM	–
CC(=O)N1NC(=Nc2ccccc2)SC1(C)C	-75	–	16µM	–	?	–
COc1ccc(C(=O)/C=C/c2cn(CC(O)CN3CCOCC3)c3ccccc23)cc1 (stereo not given)	-93.5	·	?	?	?	?
COc1ccc(CC(=O)NCc2cccs2)cc1OC	–	–	–	–	–	–
